Among the data in PubChem BioAssay (NCI) are growth values, retold here.

Values joined by “and” are separate entries in the source; they are usually repeats but may differ in a detail not shown here. Equal entries are not always repeated. The panel holds about 83,000 compounds, 20% with a hit somewhere; the sample as a whole holds those more often.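 Growth was measured after 48 h exposure to one concentration of compound in 96-well plates. Values under 10 count as active.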 Values without a mark were called inactive. Active and inactive are the calls of the source.

What all share (assay): NCI-60 one-dose screen, 48 h (100 = growth as untreated, 0 = no growth, -100 = all killed)
What all share (conditions): 10 µM unless noted

The test system of experiment [1] is HCT-15 colon.
Experiment [2] concerns HT29 colon.
Experiment [3] concerns SNB-75 CNS.
For experiment [4], the system named is SNB-19 CNS.
Experiment [5] relates to U251 CNS.
Experiment [6] deals with PC-3 prostate.
Experiment [7] concerns SK-MEL-5 melanoma.
Experiment [8] relates to UACC-62 melanoma.
Experiment [9] relates to SK-MEL-28 melanoma.
In experiment [10] the test system is SK-MEL-2 melanoma.
Experiment [11] concerns EKVX NSCLC.
In experiment [12] the test system is SN12C renal.
For experiment [13], the system named is UO-31 renal.
Experiment [14] concerns TK-10 renal.
Experiment [15] deals with ACHN renal.
The test system of experiment [16] is A498 renal.
Experiment [17] deals with CCRF-CEM leukemia.
Experiment [18] deals with MOLT-4 leukemia.
Experiment [19] concerns CAKI-1 renal.
Experiment [20] deals with LOX IMVI melanoma.

For the compound `N=C1/C(=C2\NC3C=CC=CC3S2)C(c2ccc(Cl)cc2)C2C(=O)N(c3ccccc3)C(=S)N12` (stereo not drawn), the growth in experiment [1] was 110%; in experiment [2] it was 107%; in [3] it was 106%; in experiment [4], 96.6%; in [5], 101%; in [6], 94.3%. Also, the growth in [7] was 99.4%; in [8] it was 94.1%; in experiment [9], 103%; in [10], 107%; in experiment [11], 104%; in experiment [12] it was 99.7%. Moreover, the growth in experiment [13] was 81.6%; in experiment [14] it was 123%; in experiment [15] it was 103%; in experiment [16], 116%; in experiment [17], 101%; in [18] it was 88.3%.

For `O=C(N=Nc1c(O)[nH]c2ccccc12)Nc1ccc(Br)cc1`, the growth in experiment [1] was 77%; in [2], 97.6%; in experiment [3] it was 105%; in experiment [4], 96.5%; in experiment [5] it was 101%; in experiment [6], 91.9%. For the same compound, the growth in experiment [7] was 81.9%; in [8], 79.3%; in experiment [9], 89.3%; in [10], 93.5%; in [11], 86.6%; in [12], 99.3%. Besides, the growth was 66.8% in experiment [13]; 90% in experiment [14]; 83.7% in [15]; 76.3% in experiment [19]; 72% in experiment [16]; -43.8% (active) in [17]. For the same compound, in experiment [18], the growth was 90.2%.

As for `CC(=O)c1nn(-c2ccccc2)/c(=N/N=Cc2cn(-c3ccccc3)nc2-c2cc3ccccc3oc2=O)s1`, the growth is 98.1% in [1]; 109% in experiment [2]; 104% in experiment [3]; 103% in [4]; 91.6% in experiment [5]; 101% in experiment [6]. For the same compound, the growth in [7] was 101%; in [8], 92.9%; in [20], 98.9%; in experiment [10], 103%; in experiment [11], 97.2%; in [12] it was 105%. For the same compound, the growth was 103% in experiment [14]; 101% in experiment [15]; 88.5% in experiment [19]; 120% in experiment [16]; 101% in [17]; 95.9% in [18].

Take `COC1=CC(c2ccc[nH]2)=N/C1=C\c1[nH]c(C)c(C(=O)Oc2ccccc2)c1C`: the growth in [1] was -35.1% (active); in experiment [2], -15.7% (active); in experiment [3], -16.6% (active); in experiment [4], 20.9%; in experiment [5] it was -16.5% (active); in experiment [6] it was 17.6%. Further, the growth was -99.9% (active) in experiment [7]; -62.8% (active) in experiment [8]; -77.9% (active) in experiment [9]; -68.6% (active) in [10]; -19.9% (active) in [11]; 0.383% (active) in experiment [12]. Moreover, the growth is -87.2% (active) in experiment [13]; -6.73% (active) in experiment [14]; -90.3% (active) in [15]; -23.8% (active) in experiment [19]; -46.7% (active) in experiment [16]; 18.6% in experiment [17]. In addition, the growth in experiment [18] was 3.87% (active).

In the case of `O=C(CCCCCCCCC(=O)N/N=C\c1ccccc1O)N/N=C\c1ccccc1O`, the growth in [1] was 22.1%; in [2] it was 68.4%; in experiment [3], 37.5%; in experiment [4], 24.1%; in experiment [5], 15.2%; in experiment [6], 31.5%. In addition, the growth in experiment [7] was -59.8% (active); in [8], -7.2% (active); in experiment [20] it was 10.8%; in experiment [10], 32%; in experiment [11], 26.3%; in experiment [12] it was 21.6%. The growth was 13.2% in [13]; 46.4% in [14]; 9.16% (active) in experiment [19]; 46.5% in experiment [16]; 10.8% in experiment [17]; 15% in [18].

With `O=C(/C=C\c1ccc(Cl)c(Cl)c1)c1ccccc1`, the growth was 65.6% and 100% in experiment [1]; 37.5% and 88.8% in experiment [2]; 98.5% and 99.9% in [3]; 86.9% and 98.4% in [4]; 85.3% in experiment [5]; 98.8% and 87.6% in experiment [6]. The growth in experiment [7] is 97.2% and 101%; in [8] it was 91.7% and 95.9%; in experiment [20], 10.8% and 91.5%; in experiment [10], 119% and 109%; in experiment [11] it was 89.3%; in experiment [12], 96.1% and 104%. Moreover, the growth was 72.2% and 84.2% in [13]; 80.6% and 103% in experiment [14]; 95.2% and 105% in [15]; 74.1% and 77.3% in experiment [16]; 45.5% and 91.1% in [17]; 77.4% and 103% in experiment [18].

As to `CN1CCN(Cc2ccc(NC(=O)c3cccc(C#Cc4c(N)ncc5ccc(F)cc45)c3)cc2C(F)(F)F)CC1`, the growth in [1] was -77.9% (active); in experiment [2], -56.1% (active); in experiment [3] it was -92.4% (active); in [4] it was -85.9% (active); in experiment [5], -67.9% (active); in experiment [6], -19.2% (active). Besides, the growth was -83.1% (active) in [7]; -51.1% (active) in [8]; -90.2% (active) in [9]; -49.9% (active) in experiment [10]; -19.6% (active) in [11]; 5.02% (active) in experiment [12]. Also, the growth was -69.5% (active) in [13]; -70.9% (active) in [14]; -93.5% (active) in experiment [15]; -98.5% (active) in experiment [19]; -78.9% (active) in experiment [16]; -23.1% (active) in [17]. The growth in experiment [18] is -61.4% (active).

For the compound `C=C(CNCCO)[C@@H]1CC[C@]2(CO)CC[C@]3(C)[C@H](CC[C@@H]4[C@@]5(C)CCC(NCCc6ccc(O)cc6)C(C)(C)[C@@H]5CC[C@]43C)[C@@H]12` (stereo partly drawn), the growth in experiment [1] was -88.4% (active); in experiment [2], -68.7% (active); in [3] it was -97.8% (active); in experiment [4], -72.9% (active); in experiment [5], -92.7% (active); in experiment [6] it was -43.4% (active). The growth in experiment [7] is -95.3% (active); in experiment [8] it was -81.5% (active); in experiment [9], -94.1% (active); in experiment [10], -84.1% (active); in experiment [11] it was -75.3% (active); in [12] it was -73.7% (active). Also, the growth is -95.4% (active) in experiment [13]; -89.4% (active) in experiment [14]; -96.6% (active) in [15]; -85.8% (active) in experiment [19]; -87.5% (active) in experiment [16]; -28.5% (active) in experiment [17]. The growth in experiment [18] was -30.3% (active).
